GAA spleen mod – inhibitors or activators of human alpha-glucosidase in spleen homogenate; P10253; human spleen homogenate, 4-MU-alpha-glucoside fluorescence; Potency, µM (highest dose often 79.9 µM), inactives show at the top dose activity change, negative = inhibition, actives largely listed as inhibitors; 240,000 compounds, 0.006% hits; AID 2112;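 further: 0% = enzyme with vehicle and -100% = no enzyme basal signal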
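Compounds were titrated against alpha-glucosidase in spleen homogenate at pH 5.0, with 1 mM 4-methylumbelliferyl substrate for 40 min at 37 C. Reactions were quenched with pH 10 NaOH/glycine and fluorescence measured.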
N370S GC mod – N370S glucocerebrosidase modulation, Gaucher chaperone candidate. 330,000 compounds, 0.092% hits. Potency, µM (series often up to 59.4 µM), for the others: top-dose activity change, negative = inhibition, most hits filed as inhibitors. N370S GC spleen homogenate, 4MU-glucoside fluorescence. AID 2101;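 further: 0% = full enzyme activity and -100% = no enzyme basal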
GAA inh – inhibitors of human lysosomal alpha-glucosidase; P10253; purified human GAA, 4-MU-alpha-glucoside fluorescence; Potency, µM (highest dose often 76.9 µM), inactives show top-dose activity change, negative = inhibition, most hits filed as inhibitors; 200,000 compounds, 0.005% hits; AID 1466;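 further: plate controls were uninhibited enzyme wells for no effect and no-enzyme background for full effect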
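Enzyme (4 nM final) mixed with compound (up to 77 uM), then 4-MU-alpha-D-pyranoside (400 uM final) added; 20 min at room temperature, pH 5.0. Reaction stopped at pH 10, fluorescence read, AC50 derived by Hill fit.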
GAA glycogen mod – inhibitors or activators of human alpha-glucosidase glycogen cleavage; recombinant GAA, glycogen substrate, Amplex Red glucose oxidase fluorescence; Potency, µM (highest dose often 76.4 µM), for the others: at the highest dose activity change, negative = inhibition, actives largely listed as inhibitors; 300,000 compounds, 0.38% hits; AID 2100;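 further: 0% = full enzyme reaction and -100% = no-enzyme basal signal; the screen sought inhibitors and activators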
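Recombinant enzyme (4 nM final) with compounds titrated up to 77 uM and bovine liver glycogen (30 ug) in citrate pH 5.0, 0.01% Tween-20, 37 C 40 min. Released glucose detected by Amplex Red/glucose oxidase (Ex 573/Em 610); AC50 from Hill fits.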
Lamin A splicing – changes lamin A minigene splicing in HeLa cells; HeLa LMNA splicing GFP/RFP minigene ratio, 48 h; Potency, µM (titrated, usually from 46.1 µM), for the others: at the highest dose ratio change, negative = inhibition, usual class: inhibitors; 200,000 compounds, 0.01% hits; AID 1487; active means well fitted inhibition curve with a large enough effect in the signal ratio, with a control signal flat, not every such curve was filed as active; inconclusive means small, poorly fitted or top-dose-only effect, or effect the other way, or a change in a side signal; the % refers to the signal ratio
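Read-out is the ratio of GFP to DsRed2 object intensity, acquired by 488 nm laser-scanning cytometry on HeLa lamin A-EGFP minigene reporter cells. Compound incubation 48 hrs at 37 °C in Opti-MEM with 2% FBS; DMSO 0.5% final.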
Active calls of the source: *; ? = inconclusive; nt = no result shown; [ ] = dose if it differs, or a comment. Compounds with a hit are over-represented: about 0.42% of the library has one in this group of screens. Unless noted, the call rests on the fitted dose curve; in most records, active means well fitted curve in the direction sought with a large enough effect; inconclusive means small, poorly fitted or top-dose-only effect, or another doubt; inactive means no such curve, though single readings can be large; an effect the other way counts as inactive or inconclusive. Unless noted, on the % scale 0 is the no-effect control and ±100 the full control effect; potency means the concentration at half of the fitted maximal effect.

SMILES | GAA spleen mod | N370S GC mod | GAA inh | GAA glycogen mod | Lamin A splicing
Cc1ccc(N(CC(=O)Nc2ccc(Br)c(C)c2)S(=O)(=O)c2c(C)[nH]c(=O)[nH]c2=O)cc1 | nt | 11µM* | nt | -14%[76.3 µM] | nt
CCCCCCCC1=CC2=C(Cl)C(=O)C(C)(OC(C)=O)C(=O)C2=CN1C (centres undefined) | -5% | -3% | nt | nt | nt
O=C1CCCC2=C1C(c1ccc(O)c(O)c1)Nc1ccc3ncccc3c12 (centres undefined) | -2% | 6% | -2% | 2.8µM* | ?
O=C(CN1CCN(S(=O)(=O)c2ccc(F)cc2)CC1)c1ccc(O)c(O)c1 | -10% | ? | ? | 10% | nt
S=C(Nc1ccc(Oc2ccccc2)cc1)N(CCCN1CCOCC1)Cc1ccccn1 | 5% | 10µM* | 0% | -5% | ?
Cc1cccc(C)c1NC(=O)CSCC(=O)O | -4% | 12%[2.35 µM] | -4% | 18% | ?
COc1ccc(N(CC(=O)Nc2cc(C)ccc2C)S(=O)(=O)c2c(C)[nH]c(=O)[nH]c2=O)cc1 | nt | ? | nt | -14%[76.3 µM] | nt
COc1ccc(C(=O)Nc2sc3c(c2C(N)=O)CCCC3)cc1OC | 7% | 7% | nt | nt | nt
O=C(Cn1c(=O)n(Cc2ccccc2)c(=O)c2sc3ccccc3c21)Nc1ccc(F)cc1 | nt | nt | nt | 7%[76.3 µM] | nt
Cc1oc(C)c(C(=O)Nc2ccccc2)c1C | 4% | -2% | nt | nt | nt
Cc1ccc(Nc2c(-c3ccc(C)o3)nc3cnccn23)cc1 | 5% | 0% | -2% | -17% | -18%
Cc1ccc(Nc2cc(C)nc(-c3ccccc3)n2)cc1 | nt | 3.2µM* | nt | -14% | nt
COc1ccc(C(C)=O)c2c(O)cccc12 | 9% | -2% | 0% | 40µM* | 6%
FC(F)(F)c1ccccc1-c1nccc(NCc2cccs2)n1 | 7% | 3.2µM* | nt | nt | 6%
O=C(NCCNCCO)C1(C(F)(F)F)CC(CCc2ccccc2)CCCO1 (centres undefined) | -7% | ? | nt | nt | nt
C#CCOCCOCCOCCNc1nc(N2CCN(C(=O)CCCCCCCCCCNC(=O)[C@H]([C@@H](C)CC)n3cc(CCCCN=C(N)N)nn3)CC2)nc(N2CCN(C(=O)CCCCCCCCCCNC(=O)[C@H](CCCCN)n3cc(C)nn3)CC2)n1 | nt | 16µM* | nt | nt | nt
O=C(Cc1ccccc1)NNc1ccc2ccccc2c1 | 0% | 4% | -3% | 25µM* | ?
CC(C)(C)NC(=O)C(c1ccncc1)N(Cc1cccs1)C(=O)Cn1nnc(-c2cccs2)n1 (centres undefined) | -4% | 3% | -7% | 28µM* | -19%
C=CCn1c(-c2cc(-c3ccccc3)sc2N)n[nH]c1=S | 1% | 2% | -1% | 22µM* | 30%[46 µM]
COc1ccc(NC(=O)C(=O)NCC(c2cccnc2)N2CCc3ccccc3C2)cc1 (centres undefined) | nt | nt | nt | 13%[76.3 µM] | 14µM*
COc1ccc(C(=O)c2ccccc2)c2c(O)ccc(C(=O)c3ccccc3)c12 | 5% | 5% | -5% | -3% | ?
O=C1Cc2cc(S(=O)(=O)N3CCN(c4ccccc4)CC3)ccc2N1 | nt | -7% | nt | 2.6µM* | nt
N#Cc1c(NC(NC(=O)c2ccco2)C(=O)c2ccccc2)sc2c1CCCC2 (centres undefined) | -1% | ? | -8% | 22µM* | 14%
Cc1cc(OCCn2cc(/C(N)=N/O)c3ccccc32)ccc1Cl | -20% | ? | -5% | 18µM* | 9%
CCCCn1c(=O)cc(O)c2ccccc21 | 13% | 2% | -4% | 1% | -15%
SMILES | GAA spleen mod | N370S GC mod | GAA inh | GAA glycogen mod | Lamin A splicing
CCCn1c(C(CO)Nc2nc(-c3cccc(Br)c3)cs2)nc2ccccc21 (centres undefined) | nt | 1.8µM* | nt | 2%[76.3 µM] | nt
Nc1n[nH]c2ccccc12 | -24% | 7% | -3% | 3.5µM* | -19%[46 µM]
COc1cc(/C=N/Nc2ccc(Cl)c(C(=O)O)c2)ccc1OC(=O)c1ccc(F)cc1 | nt | -14% | nt | ? | nt
COc1ccc2c(c1)O[C@@H](c1cccc(C(F)(F)F)c1)[C@H](OC(=O)NC1CCCC1)C2=O | -6% | 7% | nt | nt | nt
COc1cccc(OCC(=O)NNC(=S)Nc2ccc(Cl)cc2Cl)c1 | 8% | 4% | 8% | 56µM* | nt
COc1cccc(Nc2nc(-c3cccs3)nc3ccccc23)c1 | 1% | 13µM* | -3% | 7% | ?
O=C(Cn1c(=O)n(Cc2ccccc2)c(=O)c2sc3ccccc3c21)Nc1ccccc1 | nt | nt | nt | 7.9µM* | nt
CCCC(=O)NC(=S)Nc1cccc2c(O)cccc12 | 8% | -8% | -4% | 8.9µM* | -29%[46 µM]
COc1ccc2c(c1)C(=O)[C@H](OC(=O)NCCOc1ccccc1)[C@@H](c1ccc(OC)c(Br)c1)O2 | -7% | -2% | nt | nt | nt
CCC(C)c1cc([N+](=O)[O-])cc([N+](=O)[O-])c1OC(=O)OC(C)C (centres undefined) | 1% | -4% | nt | nt | nt
